Source: PubChem
CYP2C19 inhib – human CYP2C19 inhibition. AID 778. actives 21% (n = 96,000). CYP2C19 Supersomes, luciferin-H EGE luminescence, 30 min. inhibition, % at 5 µM. P33261;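 active = CYP2C19 inhibition above a set limit at 5 µM in the primary screen, cut at about 50% in these data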;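 note: plate controls were negative control wells for no effect and 2.5 mM tranylcypromine positive control for full effect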
Target sequence (P33261 whole entry, looked up): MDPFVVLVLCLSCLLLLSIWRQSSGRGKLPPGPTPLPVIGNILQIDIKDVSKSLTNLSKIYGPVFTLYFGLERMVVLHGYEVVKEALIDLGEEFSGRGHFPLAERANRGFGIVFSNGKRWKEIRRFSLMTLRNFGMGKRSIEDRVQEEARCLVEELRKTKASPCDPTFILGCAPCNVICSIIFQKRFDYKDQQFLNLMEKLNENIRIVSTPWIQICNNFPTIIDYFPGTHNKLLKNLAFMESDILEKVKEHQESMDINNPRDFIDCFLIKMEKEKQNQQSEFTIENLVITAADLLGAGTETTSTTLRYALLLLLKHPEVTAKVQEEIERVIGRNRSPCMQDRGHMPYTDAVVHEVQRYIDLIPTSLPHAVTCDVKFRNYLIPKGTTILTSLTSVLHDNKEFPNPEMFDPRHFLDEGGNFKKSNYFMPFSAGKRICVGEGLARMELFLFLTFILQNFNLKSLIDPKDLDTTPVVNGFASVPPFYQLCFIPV
PLAP act – activates human placental alkaline phosphatase; actives 1.2% (n = 96,000); activation fold at 20 µM; AID 696; purified PLAP enzyme, luminescent substrate read-out; hits give high values; P05187; in the data active = activation fold above about 2
CYP2C19 act – increases human CYP2C19 enzyme activity. P33261. recombinant CYP2C19, luciferin-H EGE luminescence; hits give high values; 0 = fully inhibited enzyme, 1 = untreated enzyme. activation factor at 5 µM. 96,000 tested, under 10 active. AID 1025;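 active = activation factor of at least 2 at 5 µM in the primary screen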;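 note: 0 = wells with 2.5 mM tranylcypromine and 1 = vehicle-only wells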
CYP2C9 activ – increases human cytochrome P450 2C9 activity | P11712 | recombinant CYP2C9, luciferin-H conversion, luminescence; hits give high values; factor 1 = untreated enzyme, 0 = blocked | activation factor at 5 µM | actives 1.4% (n = 96,000);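 active = activation factor of 2 or more for CYP2C9 at a 5 µM dose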;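 note: 0 = sulfaphenazole-blocked wells and 1 = vehicle-only wells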
CYP2C9 inhib – blocks human cytochrome P450 2C9 | P11712 | CYP2C9 Supersomes, luciferin-H conversion, luminescence | inhibition, % at 5 µM | actives 20% (n = 96,000);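 active = blocking of liver enzyme CYP2C9 beyond about 50% at 5 µM, limit read from the data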
An asterisk follows results filed as active. Most compounds without a hit are left out; they make up all but 31% or so of the library.

`CCOC(=O)c1cc(C(O)(C(F)(F)F)C(F)(F)F)c(/N=C/N(C)C)o1` gave CYP2C19 inhib 3.6, PLAP act 0.9, CYP2C19 act 1, CYP2C9 activ 0.9 and CYP2C9 inhib 8.7.
For COc1ccc(OC)c(C(O)c2nc3ccccc3n2C(C)C)c1 (stereo unspecified) the results were CYP2C19 inhib 73.6*, PLAP act 1, CYP2C19 act 0.3, CYP2C9 activ 0.6 and CYP2C9 inhib 36.8.
`CC1=NN(c2nc(C)cc(C)n2)C(=O)C1CCC(C)C` (stereo unspecified) gave CYP2C19 inhib 9.7, PLAP act 2.3*, CYP2C19 act 0.9, CYP2C9 activ 1 and CYP2C9 inhib 2.2.
For CC1CCCCC1NC(=O)c1cc2c(s1)CS(=O)(=O)C2 (stereo unspecified) the results were CYP2C19 inhib -7.3, PLAP act 1.2, CYP2C19 act 1.1, CYP2C9 activ 0.6 and CYP2C9 inhib 40.8.
N=c1c(C(=O)NCc2ccc3c(c2)OCO3)cc2c(=O)n3ccccc3nc2n1Cc1cccnc1 was read as CYP2C19 inhib 46.0, PLAP act 1.4, CYP2C19 act 0.5, CYP2C9 activ 0.3 and CYP2C9 inhib 67.3*.
O=C(CCN1C(=O)c2ccccc2C1=O)N1CCC(c2ccccc2)C1 (stereo unspecified) was read as CYP2C19 inhib 72.3*, PLAP act 0.9, CYP2C19 act 0.3, CYP2C9 activ 1.1 and CYP2C9 inhib -12.5.
For CC(=O)Cn1c(C(F)(F)F)nc2ccccc21 the results were CYP2C19 inhib -13.0, PLAP act 1.1, CYP2C19 act 1.1, CYP2C9 activ 1.1 and CYP2C9 inhib -13.6.
For C=CCn1c(N)c(C(=O)NCc2cccnc2)sc1=S the results were CYP2C19 inhib 96.1*, PLAP act 0.9, CYP2C19 act 0, CYP2C9 activ 0.2 and CYP2C9 inhib 77.5*.
CC(=O)c1cccc(S(=O)(=O)N2CCCC(c3nc(-c4ccc(C)o4)no3)C2)c1 (stereo unspecified) was read as CYP2C19 inhib 37.6, PLAP act 1.6, CYP2C19 act 0.6, CYP2C9 activ 0.7 and CYP2C9 inhib 30.4.
Screening Cc1ccc2cc(C(c3nnnn3C3CCCC3)N(Cc3ccco3)Cc3cccs3)c(=O)[nH]c2c1 (stereo unspecified) returned CYP2C19 inhib 48.7, PLAP act 1.6, CYP2C19 act 0.5, CYP2C9 activ 0.6 and CYP2C9 inhib 41.6.
For COC(=O)C(NC(=O)c1ccc(F)cc1)(Nc1nc(C)cs1)C(F)(F)F (stereo unspecified) the results were CYP2C19 inhib 36.9, PLAP act 0.9, CYP2C19 act 0.6, CYP2C9 activ 1 and CYP2C9 inhib -3.7.
`CCCn1c(C)cc(=O)c2cc(NC(=O)c3ccccn3)ccc21` gave CYP2C19 inhib -4.6, PLAP act 1, CYP2C19 act 1, CYP2C9 activ 1.1 and CYP2C9 inhib -10.3.
For CCOc1ccc2nc(SCC(=O)c3cccs3)sc2c1 the results were CYP2C19 inhib 55.0*, PLAP act 1.3, CYP2C19 act 0.4, CYP2C9 activ 0.7 and CYP2C9 inhib 31.7.
Screening CCN(CC)C(=O)CSc1nnc(-c2ccccn2)n1-c1ccc(C)c(C)c1 returned CYP2C19 inhib -5.2, PLAP act 1.4, CYP2C19 act 1.1, CYP2C9 activ 1 and CYP2C9 inhib -0.7.
For COc1ccccc1N1CCN(C(c2ccc(C)cc2)c2nnnn2C(C)C)CC1 (stereo unspecified) the results were CYP2C19 inhib 74.1*, PLAP act 1.4, CYP2C19 act 0.3, CYP2C9 activ 0.3 and CYP2C9 inhib 74.9*.
For Cc1ccc(Sc2c(C=O)c3ccccc3n2C)cc1 the results were CYP2C19 inhib 34.6, PLAP act 1.1, CYP2C19 act 0.7, CYP2C9 activ 0.5 and CYP2C9 inhib 47.6.
`Clc1ccc(-n2c(SCc3nc4ccccc4[nH]3)nnc2-c2ccncc2)cc1` gave CYP2C19 inhib 98.7*, PLAP act 1.5, CYP2C19 act 0, CYP2C9 activ 0.2 and CYP2C9 inhib 84.3*.
`CSCCC(/C(O)=C(\C#N)c1nc2ccccc2[nH]1)N1C(=O)c2ccccc2C1=O` (stereo unspecified) gave CYP2C19 inhib 98.6*, PLAP act 2*, CYP2C19 act 0, CYP2C9 activ 0 and CYP2C9 inhib 95.3*.
For O=C(C1CCN(S(=O)(=O)c2cccs2)CC1)N1CCN(c2ccccc2)CC1 the results were CYP2C19 inhib -6.5, PLAP act 1.1, CYP2C19 act 1.1, CYP2C9 activ 1 and CYP2C9 inhib 2.9.
